Results on 98 molecules are retold here after PubChem BioAssay AID371 (SRMLSC, 2006).

Screen size: about 3,300 compounds; about 280 (8.5%) were called active. The entries come from a sample that favours actives as a whole. Unmarked numbers belong to inactive results.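 Rule for the calls: active = mean growth inhibition over the two runs of 50% or more; inactive = mean growth inhibition under 50%.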

The nature of this assay: A549 NSCLC cell proliferation inhibitors – ATP luminescence, human non-small cell lung line, primary screen (AID 371).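 Note: compound exposure lasted 72 h before the ATP read; 0% = untreated cell signal and 100% = no luminescence left.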 The note with it: at 10 µM, hits give high values.
Regarding `Cc1cc(-c2cc(-c3ccc(Cl)cc3)nc(N)c2C#N)co1`, the growth inhibition is 30.1%.

For `Cc1cccc(N2CN=c3s/c(=C\c4ccncc4)c(=O)n3C2)c1`, the growth inhibition was 5.71%.

In the case of `CCC(=O)Nc1ccc(-c2nnc(-c3ccccc3)o2)cc1`, the growth inhibition was 33.7%.

Turning to `CCc1c(C(=O)O)[nH]c2ccc(Br)cc12`, the growth inhibition was 6.3%.

As to `CCOc1ccc(C2/C(=C(/O)c3ccc(OC)cc3)C(=O)C(=O)N2c2cc(C)on2)cc1OC` (stereo not drawn), the growth inhibition was -9.53%.

For the molecule `COC(=O)c1ccccc1OCc1cccc(C)n1`, the growth inhibition is 6.89%.

`Cn1c(OCc2ccco2)nc2c1c(=O)n(Cc1ccc(Cl)c(Cl)c1)c(=O)n2C`: the growth inhibition was 59% (active).

`Cc1[nH]nc(-c2ccc(O)cc2O)c1Oc1ccccc1`: the growth inhibition is 56.1% (active).

Regarding `Cc1nn(-c2ccccc2)c2c1C(c1ccc(F)cc1F)C(C#N)=C(N)O2` (stereo not drawn), the growth inhibition is 17%.

As to `O=C(NCCO)C1(c2ccccc2)CCCC1`, the growth inhibition is 0.3%.

`CCOC(=O)C1/C(=N\O)CC(C)(O)C(C(=O)OCC)C1c1ccc(N(C)C)cc1` (stereo not drawn): the growth inhibition is 7.47%.

In the case of `CCC(=O)c1ccc(O)cc1`, the growth inhibition was 4.76%.

Consider `COc1cc(-c2nn3c(-c4ccccn4)nnc3s2)cc(OC)c1OC`, for which the growth inhibition is -8.06%.

For `COC(=O)c1[nH]c2cc(OC)ccc2c1NC(=O)CN1CCC(C(N)=O)CC1`, the growth inhibition is -2.17%.

Take `CCCCNC(=O)N1CCOCCOCCN(C(=O)NCCCC)CCOCCOCC1`: the growth inhibition is 2.12%.

As for `C=CCOc1nc2c(c(=O)n(Cc3ccc(Cl)c(Cl)c3)c(=O)n2C)n1C`, the growth inhibition was 35.1%.

Turning to `COc1cccc(Cn2c(NCc3ccco3)nc3c2c(=O)n(C)c(=O)n3C)c1`, the growth inhibition was 51.8% (active).

`COc1ccc2c(c1OC)C(=O)OC2C1c2c(cc3c(c2OC)OCO3)CCN1C` (stereo not drawn): the growth inhibition was 23.2%.

Take `CC(COc1ccccc1)N(CCCl)Cc1ccccc1` (stereo not drawn): the growth inhibition is 54.1% (active).

Regarding `COc1ccc(-c2nnc3sc(-c4ccccc4OC)nn23)cc1`, the growth inhibition was 4.96%.

On to `CCOC(=O)CSC1=C(C#N)C(c2ccc3c(c2)OCO3)CC(=O)N1` (stereo not drawn), for which the growth inhibition is 49.8%.

Consider `NC(=O)c1ccccc1OCCOCCOCCOc1ccccc1C(N)=O`, for which the growth inhibition is 4.77%.

On to `CCN(CC)CCCN1C(=O)C(=O)/C(=C(/O)c2ccccc2)C1c1cc(OC)ccc1OC` (stereo not drawn), for which the growth inhibition is 6.35%.

As for `Cc1ccnc(N2CCN(c3c4c(c(C#N)c5nc6ccccc6n35)CCC4)CC2)c1`, the growth inhibition is 7.43%.

`CC1CN(C2CCN(S(=O)(=O)c3ccc4ccccc4c3)CC2)CC(C)O1` (stereo not drawn): the growth inhibition is 8.58%.

`O=C(Oc1ccccc1N1C(=O)CCC1=O)c1ccco1`: the growth inhibition is 6.54%.

In the case of `c1ccc(-c2nn3c(C4CCCCC4)nnc3s2)cc1`, the growth inhibition was 5.6%.

As to `CCCCOc1ccc(C(=O)Nn2cnnc2)cc1`, the growth inhibition was -2.48%.

On to `CC(C)Cc1nc(N2CCCCC2)c(C#N)c2c1CCC2`, for which the growth inhibition was 20.9%.

With `Cc1cc(C)n(C(=O)CNC(=O)CCc2ccccc2)n1`, the growth inhibition was -2.74%.

In the case of `C[C@]12CC[C@@H]3c4ccc(OC(=O)c5ccccc5)cc4CC[C@H]3[C@@H]1CC[C@@H]2O`, the growth inhibition is 73.8% (active).

For the molecule `OCCN1CCN(CCCN2c3ccccc3Sc3ccc(C(F)(F)F)cc32)CC1`, the growth inhibition was 92.3% (active).

For `c1ccc2[nH]c(-c3cscn3)nc2c1`, the growth inhibition is 5.76%.

`C=CCSc1nnc2n(-c3ccccc3OC)c(=O)c3c4c(sc3n12)CCC4`: the growth inhibition was 19.2%.

For `C=CCn1c(SCC(=O)OC)nc2sc3c(c2c1=O)CCN(C)C3`, the growth inhibition was 0.89%.

`COc1ccc2nc(SCC(=O)O)nc(C)c2c1`: the growth inhibition was -2.56%.

With `Cn1c(=O)c2c(nc(NCc3ccc4c(c3)OCO4)n2Cc2ccc(F)cc2)n(C)c1=O`, the growth inhibition is 74.4% (active).

On to `CCOC(=O)CC(C#N)c1cn(C)c2ccccc12` (stereo not drawn), for which the growth inhibition is 3.83%.

With `Cc1cccc(OCCN2CSC(=S)N(C)C2)c1`, the growth inhibition is 51.6% (active).

In the case of `CCOc1ccc(/C(O)=C2/C(=O)C(=O)N(CCN(C)C)C2c2ccccc2)cc1Cl` (stereo not drawn), the growth inhibition is -0.75%.

`N#Cc1c(N2CCOCC2)nc(-c2ccco2)c2c1CCCC2`: the growth inhibition was 7.04%.

Regarding `C=CCOC(=O)C(C#N)c1nc2ccccc2nc1N1CCC(C(=O)OCC)CC1` (stereo not drawn), the growth inhibition is 45.6%.

For the molecule `Cc1cc(=O)oc(C)c1C(=O)NCC(C)C`, the growth inhibition is -13.9%.

`COc1cc(C2C(C(C)=O)=C(O)C(=O)N2c2ccc(Br)cn2)ccc1O` (stereo not drawn): the growth inhibition is 3.52%.

`CCCCSc1nnc2n(CCc3ccccc3)c(=O)c3c4c(sc3n12)COC(C)(C)C4`: the growth inhibition is 13.8%.

Take `CC(O)(C#CCN1CCOCC1)c1ccccc1` (stereo not drawn): the growth inhibition was 2.79%.

As to `COc1ccc(CCN2CCC(Nc3nc4ccccc4n3Cc3ccc(F)cc3)CC2)cc1`, the growth inhibition was 95.5% (active).

Consider `CC(NC(=O)Nc1nnc(C(F)(F)F)s1)(C(F)(F)F)C(F)(F)F`, for which the growth inhibition was 11.8%.

For `CC(NCCC(c1ccccc1)c1ccccc1)c1ccccc1` (stereo not drawn), the growth inhibition is 90.6% (active).

`Cn1c(NCCN2CCCCC2)cc(=O)n(C)c1=O`: the growth inhibition was -1.36%.

Take `Nc1nnnn1N=C1CCCCC1`: the growth inhibition is -2.31%.

As for `CN(C)c1ccc(O)c2c1CC1CC3[C@@H](N(C)C)C(=O)C(C(N)=O)=C(O)[C@]3(O)C(=O)C1=C2O` (stereo partly drawn), the growth inhibition was 59.9% (active).

Take `CN(C)/C=C1\N=C(c2ccc(Cl)cc2Cl)OC1=O`: the growth inhibition is 19.7%.

On to `CC(C)(C)c1cccc(/C=N/O)c1O`, for which the growth inhibition was 84.1% (active).

In the case of `CC(CN1c2ccccc2Sc2ccccc21)N(C)C` (stereo not drawn), the growth inhibition is 25.9%.

Take `CCN(CC)CCN1C(=O)C(=O)/C(=C(/O)c2ccc(F)cc2)C1c1ccncc1` (stereo not drawn): the growth inhibition was -7.83%.

As for `CC1(C)Cc2c(oc3ncn4ncnc4c23)CO1`, the growth inhibition is 0.31%.

With `Cn1c(=O)c2c(nc(NCc3ccc4c(c3)OCO4)n2Cc2ccccc2)n(C)c1=O`, the growth inhibition is 67.4% (active).

Take `CCCCOc1ccc(CSC(CC(=O)O)C(=O)O)cc1` (stereo not drawn): the growth inhibition is -2.76%.

Consider `N#CCCn1cnc2c(=S)nc[nH]c21`, for which the growth inhibition is 5.6%.

With `CSc1nc2[nH]c3c(c2c2ncnn12)CCCC3`, the growth inhibition is 38.4%.

For `Cc1ccc(C2/C(=C(/O)c3ccc(OC(C)C)cc3)C(=O)C(=O)N2CCN2CCOCC2)cc1` (stereo not drawn), the growth inhibition was -0.89%.

Consider `CCOC(=O)c1ccc(N=CC2=C(O)CC(c3ccco3)CC2=O)cc1` (stereo not drawn), for which the growth inhibition is 8.87%.

Turning to `Cn1c(=O)c2c3c(sc2n2c(SCc4ccccc4)nnc12)CCCC3`, the growth inhibition was 8.25%.

Regarding `COC(=O)/C(=C1/Oc2cc(C)oc(=O)c2S1)C(F)(F)F`, the growth inhibition was 76.1% (active).

In the case of `OCCN=C(c1ccccc1)C12CN3CN(CN(C3)C1)C2`, the growth inhibition is -0.01%.

Take `CCN(CC)CCn1c(O)c(N=O)c2ccccc21`: the growth inhibition is 2.91%.

On to `COc1ccccc1-c1nnc2sc(C3CCCCC3)nn12`, for which the growth inhibition was 24.4%.

Turning to `COCc1cc(=O)[nH]c(Nc2nc3ccc(C)cc3o2)n1`, the growth inhibition was 70.6% (active).

In the case of `Cc1nn(CC(=O)NCCN2CCOCC2)c(=O)c2ccccc12`, the growth inhibition was 1.62%.

In the case of `Cc1cc(NCCNC2=CC(=O)CCC2)nc2ccccc12`, the growth inhibition was 3.87%.

For the molecule `Cc1cc(=O)oc2c(CN3CCC(C)CC3)c(O)c(Cl)cc12`, the growth inhibition is -0.87%.

As for `COC(=O)CSc1nc(N)nc(C)c1Br`, the growth inhibition was 0.51%.

With `C=CCNc1nc(N2CCCCC2)c(C#N)c2c1CN(Cc1ccccc1)CC2`, the growth inhibition is 37.1%.

Consider `CNC(=O)c1cc2ccccc2o1`, for which the growth inhibition was -3.18%.

Turning to `Cc1cc(=O)oc(C)c1C(=O)NCC(C)NC(=O)c1c(C)cc(=O)oc1C` (stereo not drawn), the growth inhibition was 0.25%.

Take `COc1ccc(C2C=C(c3ccc(C)cc3)Nc3ncnn32)cc1` (stereo not drawn): the growth inhibition was 30.1%.

In the case of `C=C(C)CSc1nnc2n(C)c(=O)c3c4c(sc3n12)CCC4`, the growth inhibition was 20.2%.

With `COc1cccc(-c2nc(N3CCC(C)CC3)c3ccccc3n2)c1O`, the growth inhibition was 53.7% (active).

In the case of `CCCc1nc(NC2CCCCC2)c(C#N)c2c1COC(C)(C)C2`, the growth inhibition is 51.4% (active).

Turning to `COc1ccccc1N1CCN(C(=O)c2c(C)cc(=O)oc2C)CC1`, the growth inhibition was -0.18%.

`COc1cc2c(C(=O)N3CCN(c4ccccc4)CC3)c(C)oc2cc1Br`: the growth inhibition is 60.9% (active).

As to `COc1cc(C2C(C#N)=C(N)Oc3cc(C)n(CCN4CCOCC4)c(=O)c32)cc(OC)c1OC` (stereo not drawn), the growth inhibition is 3.04%.

Turning to `Nc1[nH]nc2nc(NCc3ccccc3)c3c(c12)CCN(Cc1ccccc1)C3`, the growth inhibition was 24.5%.

For the molecule `c1ccc2c(c1)[nH]c1c(N3CCN(C4CCCCC4)CC3)ncnc12`, the growth inhibition is 37.9%.

On to `CCn1cc(C(=O)NCC2CCCO2)c(=O)c2cc(F)c(N3CCN(C)CC3)cc21` (stereo not drawn), for which the growth inhibition was -0.9%.

For `COc1ccc2[nH]cc(C(=O)CN(C)CCc3ccc(OC)c(OC)c3)c2c1`, the growth inhibition is 15.3%.

Turning to `O=C(NC1CCCCC1)[C@H](O)[C@@H](O)C(=O)NC1CCCCC1`, the growth inhibition is -22.3%.

`Fc1ccc2[nH]c3c(N4CCSCC4)ncnc3c2c1`: the growth inhibition is 59.6% (active).

Consider `CN(C)CCCN1c2ccccc2Sc2ccccc21`, for which the growth inhibition was 29.4%.

For `Cc1cccc(NC(=O)c2cc(N3CCOCC3)nc3ccccc23)c1`, the growth inhibition is 2.86%.

As to `Cc1ccc(-n2c(SCC(=O)NCc3ccco3)nc3nc4c(cc3c2=O)COC(C)(C)C4)cc1`, the growth inhibition was 7.55%.

Take `Cc1ccc(C(C)C)c(OCCNc2nc3c(c(=O)n(C)c(=O)n3C)n2C)c1`: the growth inhibition is 20.2%.

Consider `O=C(Nc1ccccc1C(=O)NCCCn1ccnc1)c1ccccc1`, for which the growth inhibition was -0.68%.

Take `O=C(O)CC(SCc1ccc(C(=O)O)o1)C(=O)O` (stereo not drawn): the growth inhibition was -5.57%.

Turning to `N#CCSc1nc2c(c(=O)n1Cc1ccco1)C1(CCCC1)Cc1ccccc1-2`, the growth inhibition was 30.2%.

Take `COc1ccccc1-c1c(C)oc2c(CN3CCN(C)CC3)c(O)ccc2c1=O`: the growth inhibition was -0.86%.

Consider `CCSc1nnc(NC(=O)NCC(F)(F)F)s1`, for which the growth inhibition is -0.28%.
